Assay results from PubChem BioAssay.
Activity calls are given as the source filed them.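 The calls were made as follows, unless noted: active = inhibition at or above 50% at 10 µM; inactive = inhibition below 50%.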

Tests used:
[1] = inhibitors of TNFa-induced NFkB p65 translocation, primary screen, imaging, HUVEC, MLSMR starter and 10KST1 sets (AID 438;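 active = inhibition above 20% together with a positive visual image hit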;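 also: compound added about 3h40 before a 20 min TNFalpha stimulation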;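 as to inhibition: signal is the nuclear over cytoplasmic p65 intensity ratio per well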); conditions: HUVEC TNFa-induced p65 nuclear translocation; cell count: measured here: nuclei count (cytotoxicity indicator), at 2.08 µM; inhibition: at 2 µM, stronger effect = higher value, 0% TNFa-plus-vehicle, 100% no-TNFa wells
[2] = reduction of polyQ htt aggregates in cells – imaging, exon1htt(103Q)mCFP cells, high-content imaging, primary screen (AID 483;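 active = visual image review flags a hit and inhibition of aggregation exceeds 20%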;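 also: compound exposure lasted 3 days before fixation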;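 as to nuclei count: percent of the per-plate median nuclei count of sample wells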); conditions: exon1htt(103Q)mCFP cell line, aggregate imaging, at 2 µM; inhibition of aggregation: stronger effect = higher value; nuclei count: measured here: cell count, toxicity
[3] = endothelial E-selectin expression blockers – imaging, HUVEC, immunofluorescence, MLSMR starter and 10KST1 sets, primary screen (AID 487;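 active = visually confirmed hit in the image check and inhibition above 20%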;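 as to inhibition: signal is fraction of cell area covered by stained E-selectin grains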;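 as to nuclei count: 100% = median nuclei count of all wells on the same plate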); conditions: HUVEC TNFalpha-induced E-selectin immunofluorescence imaging, at 2 µM; inhibition: stronger effect = higher value; nuclei count: measured here: cell number, toxicity
[4] = molecular target: Voltage-gated potassium channel subunit beta-2 (Rattus norvegicus) (UniProt P62483); assay: inhibitors of rat Kvbeta2 reductase activity – biochemical, NADPH fluorescence, primary screen (AID 622;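 active = fluorescence slope higher than the sample average by over 3 SD, cut at about -0.22 in these data, passing the limit was not always enough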;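 also: slope of raw intensity against log time taken from 70 to 1610 s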); conditions: recombinant KvBeta, 4-cyanobenzaldehyde reduction, at 10 µM, stronger effect = higher value
[5] = molecular target: Voltage-gated potassium channel subunit beta-2 (Rattus norvegicus) (UniProt P62483); assay: enhancers of rat Kvbeta2 NADPH turnover – biochemical, NADPH fluorescence, primary screen (AID 623;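 active = NADPH fluorescence slope more negative than the mean of all samples by about 3 SD, 99.7% confidence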;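 also: fluorescence intensity change per second fitted from 20 to 320 s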); conditions: Recombinant KvBeta, NADPH fluorescence decrease slope, 10 min; at 10 µM; stronger effect = lower value
[6] = molecular target: Alpha-2C adrenergic receptor (Homo sapiens) (UniProt P18825); assay: compounds altering alpha2C-coupled GIRK flux – cell-based, HEK293 alpha2C/GIRK1/2, thallium flux, primary screen (AID 624;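 active = fluorescence slope after compound addition differing from the mean of all screened samples at 99.7% confidence, in either direction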;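 also: slope of fluorescence ratio to pre-addition baseline per second over 15 to 24 s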); conditions: thallium flux BTC fluorescence, at 10 µM, actives lie on both sides
[7] = blockers of RIG-like receptor reporter activation – cell-based, Sendai virus stimulus, luciferase, 10K MLSCN set, TLR/RLR signaling modifier project, primary screen (AID 602276); conditions: HEK293 RL24 IRF3 luciferase reporter, at 10 µM, stronger effect = higher value;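 also: firefly luciferase from ISG56 promoter only with Renilla not read in this screen; 0% = Sendai virus plus DMSO and 100% = medium plus DMSO without virus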
[8] = TLR3 IRF3 reporter activation blockers – cell-based, poly I:C stimulus, luciferase, 10K MLSCN set, primary screen (AID 602277;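 active = inhibition of the reporter signal at or above 50%; inactive = inhibition below 50%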); conditions: HEK293-TLR3 RL24 IRF3 luciferase reporter, at 10 µM, stronger effect = higher value

Sequence of Alpha-2C adrenergic receptor (Homo sapiens) (P18825 whole entry, looked up): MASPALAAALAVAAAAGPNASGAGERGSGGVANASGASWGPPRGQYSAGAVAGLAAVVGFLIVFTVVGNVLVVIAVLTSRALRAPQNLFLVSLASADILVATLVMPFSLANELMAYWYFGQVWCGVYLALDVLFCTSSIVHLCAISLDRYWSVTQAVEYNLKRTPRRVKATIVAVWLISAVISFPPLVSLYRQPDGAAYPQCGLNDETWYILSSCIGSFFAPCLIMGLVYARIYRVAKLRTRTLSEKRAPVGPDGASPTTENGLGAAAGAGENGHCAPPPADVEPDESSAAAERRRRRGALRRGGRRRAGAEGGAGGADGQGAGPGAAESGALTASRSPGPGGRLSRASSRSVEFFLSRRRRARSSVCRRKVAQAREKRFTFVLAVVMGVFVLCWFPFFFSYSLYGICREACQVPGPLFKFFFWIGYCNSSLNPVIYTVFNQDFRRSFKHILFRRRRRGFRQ
Sequence of Voltage-gated potassium channel subunit beta-2 (Rattus norvegicus) (P62483 whole entry, looked up): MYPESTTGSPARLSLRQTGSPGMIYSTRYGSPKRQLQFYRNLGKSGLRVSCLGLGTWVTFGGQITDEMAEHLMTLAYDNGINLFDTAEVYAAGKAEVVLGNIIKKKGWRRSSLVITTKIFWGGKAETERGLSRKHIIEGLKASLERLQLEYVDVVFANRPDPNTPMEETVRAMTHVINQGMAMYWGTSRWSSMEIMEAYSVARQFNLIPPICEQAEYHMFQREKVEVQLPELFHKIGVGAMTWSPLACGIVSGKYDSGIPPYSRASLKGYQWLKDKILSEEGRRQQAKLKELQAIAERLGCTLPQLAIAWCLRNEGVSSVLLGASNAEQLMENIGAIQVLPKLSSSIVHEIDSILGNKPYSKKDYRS

| SMILES | cell count [1] | inhibition [1] | inhibition of aggregation [2] | nuclei count [2] | inhibition [3] | nuclei count [3] | fluorescence slope [4] | NADPH fluorescence slope [5] | slope [6] | inhibition [7] | inhibition [8] |
| --- | --- | --- | --- | --- | --- | --- | --- | --- | --- | --- | --- |
| Cc1cc(C)n(-c2nc3c(c(=O)n(Cc4ccc(Cl)c(Cl)c4)c(=O)n3C)n2C)n1 | 404 | -1.4% (inactive) | 1.2% (inactive) | 105% | -8.9% (inactive) | 115% | -0.6 (inactive) | -1.8e-05 (inactive) | 0.00595 (inactive) | 4.56% (inactive) | 21.6% (inactive) |
| CCCCN(C)CCCNC(=O)CC1Oc2ccccc2NC1=O (stereo not drawn) | 585 | -2.7% (inactive) | 18.9% (inactive) | 104% | -11.7% (inactive) | 131% | -0.493 (inactive) | 1.6e-05 (inactive) | 0.00638 (inactive) | 13.8% (inactive) | 36.6% (inactive) |
| O=C(C1CCCN(S(=O)(=O)c2ccc(Br)s2)C1)N1CCCCCC1 (stereo not drawn) | 217 | -1.9% (inactive) | 5.7% (inactive) | 75.1% | 30.6% (inactive) | 31.6% | -0.378 (inactive) | -4.5e-05 (inactive) | 0.00305 (inactive) | 2.37% (inactive) | 13.4% (inactive) |
| CN(C)CCN1C(=O)c2oc3ccc(Cl)cc3c(=O)c2C1c1cccc(Br)c1 (stereo not drawn) | 229 | -8.1% (inactive) | 13.3% (inactive) | 83.3% | -36.3% (inactive) | 89.9% | -0.412 (inactive) | -1.4e-05 (inactive) | 0.00335 (inactive) | 17.2% (inactive) | 49.7% (inactive) |
| CCc1c(C(=O)NCCc2ccc(OC)c(OC)c2)[nH]c(C)c1C(C)=O | 274 | 2.4% (inactive) | -21.3% (inactive) | 107% | 5.2% (inactive) | 93.4% | -0.34 (inactive) | -1.2e-05 (inactive) | 0.00669 (inactive) | 17.6% (inactive) | 16.1% (inactive) |
| CC(C)(C)C(=O)Cn1c[n+](N)cn1 | 545 | -9.5% (inactive) | -3.6% (inactive) | 118% | 18.1% (inactive) | 105% | -0.62 (inactive) | -3.8e-05 (inactive) | 0.00385 (inactive) | 18.9% (inactive) | 26.2% (inactive) |
| CCc1ccc(N2CC(C(=O)OCC(=O)NC3CCS(=O)(=O)C3)CC2=O)cc1 (stereo not drawn) | 260 | 21% (inactive) | 12% (inactive) | 85.2% | 6.8% (inactive) | 91.9% | -0.468 (inactive) | 7e-05 (inactive) | 0.00704 (inactive) | 0.238% (inactive) | 7.99% (inactive) |
| O=C(CN(C(=O)CCC(=O)Nc1nccs1)c1ccccc1F)NCC1CCCO1 (stereo not drawn) | 343 | -0.8% (inactive) | 6% (inactive) | 87.3% | -19.4% (inactive) | 124% | -0.609 (inactive) | -1.3e-06 (inactive) | 0.00439 (inactive) | 8.97% (inactive) | 15.4% (inactive) |
| Cc1cc(=O)n2nc(-c3ccccc3)sc2n1 | 563 | -1.1% (inactive) | -4.1% (inactive) | 106% | -70.5% (inactive) | 108% | -0.421 (inactive) | -9.5e-06 (inactive) | 0.00585 (inactive) | -17.6% (inactive) | -64.6% (inactive) |
| COc1cccc(-c2cc(C(F)(F)F)n3ncc(C(=O)O)c3n2)c1 | 382 | -2.6% (inactive) | 13.4% (inactive) | 94.7% | -22.3% (inactive) | 73.7% | -0.576 (inactive) | -5.3e-05 (inactive) | 0.00328 (inactive) | 11% (inactive) | 20.4% (inactive) |
| CC(=O)NCCOc1cccc(OCCNC(C)=O)c1 | 369 | 2.8% (inactive) | 6.8% (inactive) | 103% | -22.5% (inactive) | 117% | -0.432 (inactive) | 4e-05 (inactive) | 0.00674 (inactive) | -7.84% (inactive) | -11.9% (inactive) |
| O=C1c2cccnc2C(=O)N1c1cccc(-c2nc3ccccc3o2)c1 | 339 | 9.1% (inactive) | 28.9% (inactive) | 84% | -87.2% (inactive) | 117% | -0.417 (inactive) | -4e-05 (inactive) | 0.00507 (inactive) | 13.3% (inactive) | 13.5% (inactive) |
| COc1ccc(-c2nc(C#N)c(N3CCN(c4ccccc4)CC3)o2)cc1 | 841 | 1.4% (inactive) | -19.5% (inactive) | 96.2% | -64.6% (inactive) | 118% | -0.577 (inactive) | 1.4e-05 (inactive) | 0.00659 (inactive) | 5.66% (inactive) | 24.4% (inactive) |
| CC(C)CCn1c(=O)c2ccccc2n2c(CN(C)Cc3ccccc3)nnc12 | 486 | -14.2% (inactive) | 0.2% (inactive) | 101% | -78.1% (inactive) | 170% | -0.537 (inactive) | 1.9e-05 (inactive) | 0.00576 (inactive) | 8.18% (inactive) | 26.3% (inactive) |
| CCCCNc1cc(C)oc(=O)c1C(C)=O | 590 | 10.2% (inactive) | 11.4% (inactive) | 97.3% | -81% (inactive) | 123% | -0.443 (inactive) | 2e-05 (inactive) | 0.006 (inactive) | -0.373% (inactive) | 22.9% (inactive) |
| Cc1nnc(N(C)C(=O)Cc2ccc3c(c2)OCO3)s1 | 709 | -6.1% (inactive) | 15.2% (inactive) | 107% | 6.8% (inactive) | 112% | -0.55 (inactive) | 1.1e-05 (inactive) | 0.00419 (inactive) | 21.5% (inactive) | 39.7% (inactive) |
| COC(=O)c1cc2ccsc2n1Cc1nc(-c2ccc(OC)cc2)oc1C | 622 | -17% (inactive) | -22% (inactive) | 120% | -66.3% (inactive) | 109% | -0.347 (inactive) | -2.6e-05 (inactive) | 0.00726 (inactive) | -25.1% (inactive) | -56.7% (inactive) |
| O=C(NCC1CCCO1)c1ccccc1-c1nc(-c2ccc(Cl)cc2)no1 (stereo not drawn) | 821 | -0.7% (inactive) | 1.8% (inactive) | 101% | -141% (inactive) | 122% | -0.483 (inactive) | 3.6e-05 (inactive) | 0.0055 (inactive) | -17.2% (inactive) | -4.71% (inactive) |
| Cc1cc(C(=O)CSc2nnc(-c3ccco3)o2)c(C)n1CC1COc2ccccc2O1 (stereo not drawn) | 393 | 0% (inactive) | 15.2% (inactive) | 90.2% | -115% (inactive) | 105% | -0.516 (inactive) | -2.2e-05 (inactive) | 0.00446 (inactive) | 9.81% (inactive) | 3.57% (inactive) |
| Cc1ccccc1NC(=O)Cc1nnc(SCC(=O)N2CCN(c3ccccc3)CC2)n1C | 483 | -5.3% (inactive) | 2.3% (inactive) | 99.9% | 8.9% (inactive) | 131% | -0.402 (inactive) | -5.5e-05 (inactive) | 0.00281 (inactive) | 11.9% (inactive) | 29.5% (inactive) |
| COc1ccc(S(=O)(=O)N2CCC(C(=O)Nc3c(F)cccc3F)CC2)cc1 | 741 | -9.2% (inactive) | 7% (inactive) | 108% | -55.4% (inactive) | 126% | -0.392 (inactive) | 3.8e-05 (inactive) | 0.00504 (inactive) | -10.2% (inactive) | 1.61% (inactive) |
| Cc1nc(NC(=O)c2ccccc2)sc1-c1csc(NCc2ccco2)n1 | 301 | -2.4% (inactive) | 0% (inactive) | 121% | -13% (inactive) | 113% | -0.185 (inactive) | -1.9e-05 (inactive) | 0.0038 (inactive) | 5.26% (inactive) | -13.8% (inactive) |
| Cc1nc2sc(C(c3ccco3)N3CCN(c4ccccc4F)CC3)c(O)n2n1 (stereo not drawn) | 226 | -5.9% (inactive) | 3.8% (inactive) | 104% | -0.8% (inactive) | 114% | -0.436 (inactive) | -6.1e-06 (inactive) | 0.00573 (inactive) | 7.27% (inactive) | 10.5% (inactive) |
| O=C(NCc1ccco1)c1cnc2n(c1=O)CCS2 | 188 | 4.4% (inactive) | 5.7% (inactive) | 66.8% | 7.8% (inactive) | 93.2% | -0.419 (inactive) | -1.2e-05 (inactive) | 0.00633 (inactive) | 10% (inactive) | 2.98% (inactive) |
| O=C(COc1ccccc1)Nc1nc2ccccc2[nH]1 | 626 | -2.6% (inactive) | 2.7% (inactive) | 114% | 0.2% (inactive) | 119% | -0.45 (inactive) | -6.8e-05 (inactive) | 0.00605 (inactive) | -49.9% (inactive) | -93.8% (inactive) |
| O=C(Oc1cc2oc(=O)c3c(c2cc1Cl)CCCC3)c1ccco1 | 532 | -14.1% (inactive) | -4.9% (inactive) | 101% | -50.1% (inactive) | 148% | -0.14 (inactive) | -2.3e-05 (inactive) | 0.00588 (inactive) | 4.58% (inactive) | 7.41% (inactive) |
| c1ccc(OCCCn2nnc(-c3cccnc3)n2)cc1 | 340 | 0.3% (inactive) | 12.8% (inactive) | 95.2% | -79.2% (inactive) | 121% | -0.343 (inactive) | 4.3e-06 (inactive) | 0.0037 (inactive) | 2.51% (inactive) | -2.63% (inactive) |
| O=C1CN(C(=O)COC(=O)c2ccccc2NC(=O)c2ccco2)c2ccccc2N1 | 271 | -3.3% (inactive) | 7.3% (inactive) | 108% | -31% (inactive) | 123% | -0.507 (inactive) | -8.2e-05 (inactive) | 0.00572 (inactive) | 8.42% (inactive) | -17.5% (inactive) |
